We go through 40 compounds from PubChem BioAssay.

Broadly, the inhibition is the relative decrease from the control value, in per cent.

SMILES strings stand for the structures.

The subject of one experiment is Rat fibroblasts (CREF). In words: inhibition of PEG-3 promoter-driven reporter – cell-based, HeLa, luciferase, CREF/GAPDH counter-screen panel, dose response (AID 624167). As to conditions: CREF/GAPDH counter-screens; run 1, dose range 1, at 100 µM (top of the series). (In general: The purpose of a counterscreen is to sort out artefacts and off-target activity.)
Turning to `O=C(N/N=C/c1sc(N2CCOCC2)nc1-c1ccccc1)c1cccc(S(=O)(=O)N2CCCC2)c1`, the inhibition is -19%.

With `Cc1nc(-c2ccc(NC(=O)c3ccco3)cc2)cs1`, the inhibition is 93.3%.

`O=C(c1ccco1)N1CCN(C(c2ccccc2Cl)c2nnnn2Cc2cccs2)CC1` (stereo not given): the inhibition is -23.5%.

Consider `COc1ccc(/C=C2\SC(=S)N(CCCC(=O)NNC(=O)c3ccccc3O)C2=O)cc1`, for which the inhibition worked out at 23.4%.

With `Cc1ccc(C(C[N+](=O)[O-])Sc2ccc(N)cc2)cc1` (stereo not given), the inhibition was 96.1%.

For `O=C(OCC(F)(F)F)c1cccc(COc2ccc3ccccc3c2)c1`, the inhibition amounted to 86.6%.

For the compound `O=C(O)c1ccc(N/N=C/c2ccc3c(c2)OCO3)cc1`, the inhibition was found to be 67.2%.

Turning to `Cc1cc(C)c2c(N)c(C(=O)Nc3ncc(C)s3)sc2n1`, the inhibition turned out to be 99.2%.

For the compound `Cc1cccc(C)c1NC(=O)c1nc(S(=O)(=O)Cc2ccccc2)ncc1Cl`, the inhibition was 99.2%.

On to `COc1ccc(-n2cc(-c3ccccc3)c3c(N4CCOCC4)ncnc32)cc1`, for which the inhibition was found to be 69.3%.

As to `CCCCC(=O)NC(c1ccccc1OC)c1ccc2cccnc2c1O` (stereo not given), the inhibition is -8.76%.

On to `Cc1cc(N2CCN(C)CC2)ccc1NC(=O)c1c2c(nc3ccccc13)CCN(Cc1ccccc1)C2`, for which the inhibition amounted to 99.4%.

With `Cc1cc(C)c(C)c(S(=O)(=O)N2CCN(C(=O)c3cc(=O)[nH]c4ccccc34)CC2)c1C`, the inhibition came out at 34.6%.

Turning to `CCCCCN1C=CC(=C2C(=O)c3ccccc3C2=O)C=C1`, the inhibition is 98.2%.

In the case of `CCCCCCCn1c(=N)n(CC(=O)c2ccco2)c2ccccc21`, the inhibition turned out to be 95.9%.

`O=c1oc2ccccc2cc1-c1cn2ccccc2n1`: the inhibition was determined as 94.6%.

Take `O=C(COc1ccc(Cl)cc1Cl)Nc1ccccn1`: the inhibition worked out at 101%.

Turning to `Cc1cc(NC(c2cccnc2)c2ccc3cccnc3c2O)no1` (stereo not given), the inhibition is 59.7%.

As for `CS(=O)(=O)c1ccc(-c2sc3ccccc3c2C#CCCO)cc1`, the inhibition was 95.2%.

On to `COc1cccc(-c2sc3ccccc3c2-c2ccc(OCCN(C)C)cc2)c1`, for which the inhibition amounted to 98.7%.

With `CCCSc1ccc2nc(-c3ccccc3)cn2c1`, the inhibition is 92.4%.

`CC(=O)NC(c1ccc(N(C)C)cc1)c1cc(Cl)c2cccnc2c1O` (stereo not given): the inhibition was -10.5%.

On to `Cc1ccc(NC(=S)NC(=O)c2ccc(F)cc2)cc1S(=O)(=O)Nc1ccccc1Cl`, for which the inhibition is -12%.

Turning to `CCCOc1ccc2cc(-c3ccccn3)c(=O)oc2c1`, the inhibition was determined as 96.1%.

In the case of `CCC(c1ccc(O)c(O)c1)C(CC)c1ccc(O)c(O)c1` (stereo not given), the inhibition stood at 100%.

`O=[N+]([O-])c1ccc(S(=O)(=O)c2ccccc2)nc1`: the inhibition is 99.3%.

For the compound `O=C(Nc1ccccc1C(=O)Nc1nnc(C(F)(F)F)s1)c1ccccc1`, the inhibition was -3.72%.

On to `S=C(NN=C(c1ccccc1)c1ccccn1)N(Cc1ccccn1)Cc1ccccn1`, for which the inhibition is 97.9%.

Consider `O=C(NCCc1ccccc1)c1ccc2c(c1)OCO2`, for which the inhibition was determined as 93.9%.

Regarding `CCC(=O)NC(c1cccs1)c1cc(Cl)c2cccnc2c1O` (stereo not given), the inhibition was 38.2%.

With `CN[C@H]1C[C@H]2c3[nH]c4ccc(-c5ccc(OC)cc5)cc4c3CCN2C(=O)[C@H]1[C@H](C)O`, the inhibition turned out to be 96%.

With `Brc1ccc(N=Nc2ccc3ccccc3n2)cc1`, the inhibition was 97.1%.

Turning to `CN1CCC2(CC1)N=C(c1ccc(F)cc1)C(=S)N2C(=O)c1ccc(C(C)(C)C)cc1`, the inhibition was 98.7%.

Consider `CN(C)c1ccc(/C=C2\SC(=O)N(CCc3nnc(N)s3)C2=O)cc1`, for which the inhibition was 83%.

With `CCn1nc(C)cc1-c1nnc(Sc2ncc([N+](=O)[O-])s2)n1C`, the inhibition stood at 99.4%.

For the compound `COc1cc(/C=C2\SC(=Nc3ccccc3OC)NC2=O)ccc1O`, the inhibition was -38.3%.

Turning to `O=C(NNC(=O)c1cccnc1SCc1cccc([N+](=O)[O-])c1)c1ccccn1`, the inhibition worked out at 46.9%.

Take `CN(C(=O)COC(=O)/C=C/c1cccc([N+](=O)[O-])c1)C1CCS(=O)(=O)C1` (stereo not given): the inhibition is 6.76%.

As to `O=C(Nc1ccccc1)c1nc[nH]c1C(=O)NCCCCCCNC(=O)c1[nH]cnc1C(=O)Nc1ccccc1`, the inhibition was -4.97%.

For `CCOc1cccc(/C=N/NC(=S)Nc2cc(S(=O)(=O)N3CCOCC3)ccc2N2CCOCC2)c1O`, the inhibition was determined as 26.2%.

A further experiment relates to Rat fibroblasts (CREF). Described as above. The following applies: CREF/GAPDH counter-screens; run 2, dose range 1, at 100 µM (top of the series).
For `O=C(N/N=C/c1sc(N2CCOCC2)nc1-c1ccccc1)c1cccc(S(=O)(=O)N2CCCC2)c1`, the inhibition is 87.5%.

As to `Cc1nc(-c2ccc(NC(=O)c3ccco3)cc2)cs1`, the inhibition is 95.8%.

Consider `O=C(c1ccco1)N1CCN(C(c2ccccc2Cl)c2nnnn2Cc2cccs2)CC1` (stereo not given), for which the inhibition is -17.6%.

Take `COc1ccc(/C=C2\SC(=S)N(CCCC(=O)NNC(=O)c3ccccc3O)C2=O)cc1`: the inhibition amounted to 43.3%.

In the case of `Cc1ccc(C(C[N+](=O)[O-])Sc2ccc(N)cc2)cc1` (stereo not given), the inhibition was 96.3%.

Consider `O=C(OCC(F)(F)F)c1cccc(COc2ccc3ccccc3c2)c1`, for which the inhibition stood at 85.7%.

For the compound `O=C(O)c1ccc(N/N=C/c2ccc3c(c2)OCO3)cc1`, the inhibition is 62.5%.

With `Cc1cc(C)c2c(N)c(C(=O)Nc3ncc(C)s3)sc2n1`, the inhibition was 98.9%.

Consider `Cc1cccc(C)c1NC(=O)c1nc(S(=O)(=O)Cc2ccccc2)ncc1Cl`, for which the inhibition came to 99%.

For the compound `COc1ccc(-n2cc(-c3ccccc3)c3c(N4CCOCC4)ncnc32)cc1`, the inhibition was found to be 67.2%.

As for `CCCCC(=O)NC(c1ccccc1OC)c1ccc2cccnc2c1O` (stereo not given), the inhibition is 5.38%.

For `Cc1cc(N2CCN(C)CC2)ccc1NC(=O)c1c2c(nc3ccccc13)CCN(Cc1ccccc1)C2`, the inhibition is 99.8%.

As for `Cc1cc(C)c(C)c(S(=O)(=O)N2CCN(C(=O)c3cc(=O)[nH]c4ccccc34)CC2)c1C`, the inhibition is 90.5%.

As for `CCCCCN1C=CC(=C2C(=O)c3ccccc3C2=O)C=C1`, the inhibition turned out to be 98.3%.

As to `CCCCCCCn1c(=N)n(CC(=O)c2ccco2)c2ccccc21`, the inhibition came out at 98%.

Regarding `O=c1oc2ccccc2cc1-c1cn2ccccc2n1`, the inhibition turned out to be 93.7%.

Regarding `O=C(COc1ccc(Cl)cc1Cl)Nc1ccccn1`, the inhibition worked out at 99.7%.

In the case of `Cc1cc(NC(c2cccnc2)c2ccc3cccnc3c2O)no1` (stereo not given), the inhibition was 94.9%.

As to `CS(=O)(=O)c1ccc(-c2sc3ccccc3c2C#CCCO)cc1`, the inhibition turned out to be 95.7%.

With `COc1cccc(-c2sc3ccccc3c2-c2ccc(OCCN(C)C)cc2)c1`, the inhibition is 99.3%.

On to `CCCSc1ccc2nc(-c3ccccc3)cn2c1`, for which the inhibition came to 95.7%.

On to `CC(=O)NC(c1ccc(N(C)C)cc1)c1cc(Cl)c2cccnc2c1O` (stereo not given), for which the inhibition came to 94.6%.

In the case of `Cc1ccc(NC(=S)NC(=O)c2ccc(F)cc2)cc1S(=O)(=O)Nc1ccccc1Cl`, the inhibition stood at 91.7%.

For the compound `CCCOc1ccc2cc(-c3ccccn3)c(=O)oc2c1`, the inhibition was 95.4%.

`CCC(c1ccc(O)c(O)c1)C(CC)c1ccc(O)c(O)c1` (stereo not given): the inhibition came to 97.1%.

Turning to `O=[N+]([O-])c1ccc(S(=O)(=O)c2ccccc2)nc1`, the inhibition turned out to be 98.6%.

For `O=C(Nc1ccccc1C(=O)Nc1nnc(C(F)(F)F)s1)c1ccccc1`, the inhibition came out at 11.8%.

Turning to `S=C(NN=C(c1ccccc1)c1ccccn1)N(Cc1ccccn1)Cc1ccccn1`, the inhibition was determined as 98%.

`O=C(NCCc1ccccc1)c1ccc2c(c1)OCO2`: the inhibition was 93.7%.

Take `CCC(=O)NC(c1cccs1)c1cc(Cl)c2cccnc2c1O` (stereo not given): the inhibition stood at 97.6%.

For `CN[C@H]1C[C@H]2c3[nH]c4ccc(-c5ccc(OC)cc5)cc4c3CCN2C(=O)[C@H]1[C@H](C)O`, the inhibition amounted to 99.6%.

As to `Brc1ccc(N=Nc2ccc3ccccc3n2)cc1`, the inhibition was determined as 96.3%.

On to `CN1CCC2(CC1)N=C(c1ccc(F)cc1)C(=S)N2C(=O)c1ccc(C(C)(C)C)cc1`, for which the inhibition was determined as 68.4%.

In the case of `CN(C)c1ccc(/C=C2\SC(=O)N(CCc3nnc(N)s3)C2=O)cc1`, the inhibition was 82.3%.

Consider `CCn1nc(C)cc1-c1nnc(Sc2ncc([N+](=O)[O-])s2)n1C`, for which the inhibition stood at 98.8%.

For the compound `COc1cc(/C=C2\SC(=Nc3ccccc3OC)NC2=O)ccc1O`, the inhibition is -20.9%.

On to `O=C(NNC(=O)c1cccnc1SCc1cccc([N+](=O)[O-])c1)c1ccccn1`, for which the inhibition was determined as 42.9%.

As for `CN(C(=O)COC(=O)/C=C/c1cccc([N+](=O)[O-])c1)C1CCS(=O)(=O)C1` (stereo not given), the inhibition was 36.6%.

For the compound `O=C(Nc1ccccc1)c1nc[nH]c1C(=O)NCCCCCCNC(=O)c1[nH]cnc1C(=O)Nc1ccccc1`, the inhibition was -1.9%.

As to `CCOc1cccc(/C=N/NC(=S)Nc2cc(S(=O)(=O)N3CCOCC3)ccc2N2CCOCC2)c1O`, the inhibition came out at 48.3%.
